In PubChem BioAssay AID1347142 (National Center for Advancing Translational Sciences (NCATS), 2019):
Results filed as inconclusive are left out. Active and inactive are the calls of the source. Calls follow the shape of the dose curve; as a rule, active = well fitted inhibition curve with a large enough effect; inconclusive = small, poorly fitted or top-dose-only effect; inactive = no such curve, though single readings can be large or run the other way.

Biological target: N-terminal Xaa-Pro-Lys N-methyltransferase 1 (Homo sapiens) (UniProt Q9BV86)
Assay: qHTS Assay for Inhibitors of N-terminal methyltransferase 1 (NTMT1): ThioGlo3 Assay Confirmatory Screen, Round 1.
Settings: NTMT1 SAHH-coupled ThioGlo3 fluorescence, 30 min; series mostly up to 56.8 µM
Procedure, shortened: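 Human NTMT1 at 125 nM was preincubated 1 min at room temperature with compounds at various concentrations or 1 uM RCC1-6 control. Substrate mix (100 uM SAM, 10 uM SAHH, 15 uM ThioGlo3) was added, and fluorescence (Ex 340/Em 450 nm) was read at start and after 30 min, normalized to background.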
Also: nearly all actives have a fitted effect of over 80% in size.
Potency is read from the fitted curve at half-maximal effect.

Sequence of N-terminal Xaa-Pro-Lys N-methyltransferase 1 (Homo sapiens) (Q9BV86 whole entry, looked up): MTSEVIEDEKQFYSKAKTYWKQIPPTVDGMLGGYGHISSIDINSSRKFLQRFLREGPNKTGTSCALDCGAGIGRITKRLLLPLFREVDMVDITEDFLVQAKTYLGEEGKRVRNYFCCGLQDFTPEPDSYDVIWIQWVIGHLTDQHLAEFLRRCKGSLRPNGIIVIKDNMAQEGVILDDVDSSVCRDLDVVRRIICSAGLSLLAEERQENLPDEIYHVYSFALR

Row | Compound | Potency
1 | OC[C@@H]1O[C@@H](n2cnc3c(NC4CCCC4)ncnc32)[C@H](O)[C@H]1O | inactive
2 | COc1cc2c(NC3CCN(C4CCCCC4)CC3)nc(N3CCCCCC3)nc2cc1OCCCN1CCCCC1 | 24.1 µM (active)
3 | COc1cc2c(NC3CCN(C(C)C)CC3)nc(N3CCCN(C)CC3)nc2cc1OCCCN1CCCCC1 | 24.1 µM (active)
4 | CSc1nc(N)c2ncn([C@@H]3O[C@H](COP(=O)(O)OP(=O)(O)OP(=O)(O)O)[C@@H](O)[C@H]3O)c2n1 | inactive
5 | CNC(=O)[C@H]1O[C@H](n2cnc3c(NCc4cccc(I)c4)ncnc32)[C@@H](O)[C@@H]1O | inactive
6 | CO[C@@H]1[C@@H]2OP(=O)(O)OC[C@H]2O[C@H]1n1c(Sc2ccc(Cl)cc2)nc2c(N)ncnc21 | inactive
7 | COc1cc2c(NC3CCN(C4CCCCC4)CC3)nc(N3CCCCC3)nc2cc1OCCCN1CCCCC1 | 24.1 µM (active)
8 | COc1cc2c(NC3CCN(C(C)C)CC3)nc(N3CCCN(C(C)C)CC3)nc2cc1OCCOCCN(C)C | 24.1 µM (active)
9 | COc1cc2c(NC3CCN(CC4CCCCC4)CC3)nc(N3CCCCCC3)nc2cc1OCCCN1CCCCC1 | 24.1 µM (active)
10 | COc1cc2c(NC3CCN(C(C)C)CC3)nc(N3CCCN(C(C)C)CC3)nc2cc1OCCCN1CCCC1 | 27.1 µM (active)
11 | CNC(=O)[C@H]1O[C@@H](n2cnc3c(N)ncnc32)[C@H](O)[C@@H]1O | inactive
12 | COc1cc2nc(N(C)C)nc(NC3CCN(C)CC3)c2cc1OC | 24.1 µM (active)
13 | COc1cc2c(NC3CCN(C)CC3)nc(N3CCCN(C)CC3)nc2cc1OCC1CCNCC1 | 24.1 µM (active)
14 | COc1cc2c(NC3CCN(C)CC3)nc(N3CCN(C)CC3)nc2cc1OCCCN(C)C | 24.1 µM (active)
15 | COc1cc2nc(N3CCCCC3)nc(NC3CCN(Cc4ccccc4)CC3)c2cc1OC | 21.5 µM (active)
16 | CCN(c1cc(-c2ccc(CN3CCOCC3)cc2)cc(C(=O)NCc2c(C)cc(C)[nH]c2=O)c1C)C1CCOCC1 | inactive
17 | COc1cc2nc(N(C)C)nc(NC3CC3)c2cc1OC | inactive
18 | COc1cc2c(NC3CCN(C(C)C)CC3)nc(N3CCCN(CC4CCCCC4)CC3)nc2cc1OCCCN1CCCCC1 | 24.1 µM (active)

Row | Compound | Potency
19 | OC[C@H]1O[C@@H](n2cnc3cncnc32)[C@H](O)[C@@H]1O | 2.41 µM (active)
20 | OCC1OC(n2cnc3c(NO)ncnc32)C(O)C1O (stereo unspecified) | 3.83 µM (active)
21 | CC(C)N(CCCNC(=O)Nc1ccc(C(C)(C)C)cc1)C[C@H]1O[C@@H](n2cc(Br)c3c(N)ncnc32)[C@H](O)[C@@H]1O | inactive
22 | C[S+](CCC(N)C(=O)O)CC1O[C@@H](n2cnc3c(N)ncnc32)C(O)C1O (stereo partly specified) | inactive
23 | COc1cc2c(NC3CCN(C(C)C)CC3)nc(N3CCCCCC3)nc2cc1OCCOCCN(C)C | 21.5 µM (active)
24 | Nc1nc(Cl)nc2c1ncn2[C@H]1C[C@H](O)[C@@H](CO)O1 | inactive
25 | COc1cc2c(NC3CCN(C)CC3)nc(N3CCCN(C)CC3)nc2cc1OCCCC(C)C | 24.1 µM (active)
26 | Nc1nc(Cl)nc2c1ncn2[C@@H]1O[C@H](COP(=O)(O)OP(=O)(O)OP(=O)(O)O)C(O)[C@H]1O (stereo partly specified) | 21.5 µM (active)
27 | COc1cc2nc(NC3CCN(C)CC3)nc(NC3CCN(C)CC3)c2cc1OC | 27.1 µM (active)
28 | C=CCNc1nc(NC2CCN(C)CC2)c2cc(OC)c(OC)cc2n1 | 27.1 µM (active)
29 | CCCCC#Cc1nc(NC)c2ncn([C@@H]3O[C@@H](CO)[C@H](O)[C@H]3O)c2n1 | inactive
30 | COc1cc2nc(N3CCN(C)CC3)nc(N3CCN(C(C)=O)CC3)c2cc1OC | 21.5 µM (active)
31 | COc1cc2c(NC3CCN(CC4CCCCC4)CC3)nc(N3CCCN(C)CC3)nc2cc1OCCCN1CCCCC1 | 21.5 µM (active)
32 | COc1cc2nc(N3CCCN(C)CC3)nc(NC3CCOCC3)c2cc1OC | 24.1 µM (active)
33 | COc1cc2nc(N3CCCN(C)CC3)nc(NC3CCN(C)CC3)c2cc1OC | 21.5 µM (active)
34 | OC[C@H]1O[C@@H](n2cnc3c(NC4CCCCC4)ncnc32)[C@H](O)[C@@H]1O | inactive
35 | CNc1ncnc2c1ncn2[C@@H]1O[C@H](CO)[C@@H](O)[C@H]1O | inactive
36 | COc1cc2c(NC3CCN(C4CCCCC4)CC3)nc(N3CCCN(C)CC3)nc2cc1OCCOCCN(C)C | 27.1 µM (active)
